From PubChem BioAssay (Tox21)
Inconclusive results are not listed. The source made the active and inactive calls. Unless noted, the call rests on the fitted dose curve; in most records, active means well fitted curve in the direction sought with a large enough effect in the repeat runs; inconclusive means weak or mixed curves; inactive means no such curve, though single readings can be large; an effect the other way counts as inactive or inconclusive.

Legend:
[1] = molecular target: Estrogen receptor beta (Homo sapiens) (UniProt Q92731); assay: qHTS assay to identify small molecule agonists of the estrogen receptor beta (ER-beta) signaling pathway (AID 1259377; active means well fitted activation curve with a large enough effect in the signal ratio in the repeat runs, not every such curve was filed as active; the % refers to the signal ratio)
Sequence of Estrogen receptor beta (Homo sapiens) (Q92731 whole entry, looked up): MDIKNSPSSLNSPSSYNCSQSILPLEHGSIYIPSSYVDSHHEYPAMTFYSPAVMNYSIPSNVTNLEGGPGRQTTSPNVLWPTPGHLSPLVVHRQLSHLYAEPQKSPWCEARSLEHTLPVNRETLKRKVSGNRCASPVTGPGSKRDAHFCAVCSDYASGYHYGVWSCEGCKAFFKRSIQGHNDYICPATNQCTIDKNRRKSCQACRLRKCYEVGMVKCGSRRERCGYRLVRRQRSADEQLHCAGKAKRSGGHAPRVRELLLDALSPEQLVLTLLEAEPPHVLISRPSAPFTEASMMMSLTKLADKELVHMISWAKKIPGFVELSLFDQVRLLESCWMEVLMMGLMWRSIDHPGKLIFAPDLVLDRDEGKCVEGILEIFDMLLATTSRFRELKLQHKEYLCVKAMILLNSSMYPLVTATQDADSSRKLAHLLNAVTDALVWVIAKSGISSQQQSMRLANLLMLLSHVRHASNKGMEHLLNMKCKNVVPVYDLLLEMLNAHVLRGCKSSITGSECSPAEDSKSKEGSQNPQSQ
Summary of the method: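 Beta-lactamase reporter readout: fluorescence of LiveBLAzer B/G FRET substrate after 2 h at room temperature, following 16 h compound treatment of ER-beta-UAS-bla HEK293T cells at 37C in 2% charcoal-stripped FBS medium.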

[2] = molecular target: Estrogen receptor beta (Homo sapiens) (UniProt Q92731); assay: qHTS assay to identify small molecule antagonists of the estrogen receptor beta (ER-beta) signaling pathway (AID 1259378; active means well fitted inhibition curve with a large enough effect in the signal ratio in the repeat runs, not every such curve was filed as active; the % refers to the signal ratio)
Summary of the method: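 Antagonist mode: compounds added to beta-lactamase reporter HEK293T ER-beta-UAS cells stimulated with E2 (1nM final), 16 hr at 37C. LiveBLAzer B/G FRET substrate, 2 hours room temperature, fluorescence read-out.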

[3] = qHTS assay to identify small molecule agonists of the androgen receptor (AR) signaling pathway in the presence of an antagonist - cell viability counter screen (AID 1259379);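 further: MDA-kb2 human breast cancer cells carrying an MMTV luciferase reporter; series mostly up to about 92 µM; nearly all actives have a fitted effect of over 25% in size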
Summary of the method: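 Cytotoxicity counter-screen run in the same wells as the nilutamide-challenged (3.0 µM final) AR agonist assay in MDA-kb2 cells. Compounds tested at 15 concentrations for 16 h, 37 °C without CO2; CellTiter-Fluor fluorescence read.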

[4] = qHTS assay to identify small molecule agonists of the estrogen receptor beta (ER-beta) signaling pathway - cell viability counter screen (AID 1259380); further: nearly all actives have a fitted effect of over 30% in size
Summary of the method: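 Cell viability counter screen: CellTiter-Glo luminescence (30 min, room temperature) measured in the same wells as the beta-lactamase readout, after 16 hr compound exposure at 37C of ER-beta-bla HEK293T cells in 2% charcoal-stripped FBS medium.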

[5] = qHTS assay to identify small molecule antagonists of the estrogen receptor beta (ER-beta) signaling pathway - cell viability counter screen (AID 1259382);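 further: HEK293T cells carrying ER-beta-UAS-bla reporter stimulated with estradiol; series mostly up to about 92 µM; nearly all actives have a fitted effect of over 55% in size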
Summary of the method: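 Cytotoxicity was measured in the same wells by CellTiter-Glo luminescence after 30 min at room temperature. Cells were ER-beta-bla HEK293T in charcoal-stripped serum, given compound together with 1 nM E2 and incubated 16 h at 37C.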

[6] = qHTS assay to identify small molecule agonists or antagonists of the thyroid stimulating hormone receptor (TSHR) signaling pathway - wild type cell line counter screen (AID 1259384; calls by dose curve)
Summary of the method: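 Counter screen in untransfected Hek293: compounds (15-point titration, triplicate) plus phosphodiesterase inhibitor Ro20-1724 added after 18 h plating; 30 min RT. Intracellular cAMP via competitive d2/cryptate immunoassay, 1 h incubation.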

[7] = molecular target: Thyrotropin receptor (Homo sapiens) (UniProt P16473); assay: qHTS assay to identify small molecule antagonists of the thyroid stimulating hormone receptor (TSHR) signaling pathway (AID 1259385; calls by dose curve; further: nearly all actives have a fitted effect of over 20% in size)
Sequence of Thyrotropin receptor (Homo sapiens) (P16473 whole entry, looked up): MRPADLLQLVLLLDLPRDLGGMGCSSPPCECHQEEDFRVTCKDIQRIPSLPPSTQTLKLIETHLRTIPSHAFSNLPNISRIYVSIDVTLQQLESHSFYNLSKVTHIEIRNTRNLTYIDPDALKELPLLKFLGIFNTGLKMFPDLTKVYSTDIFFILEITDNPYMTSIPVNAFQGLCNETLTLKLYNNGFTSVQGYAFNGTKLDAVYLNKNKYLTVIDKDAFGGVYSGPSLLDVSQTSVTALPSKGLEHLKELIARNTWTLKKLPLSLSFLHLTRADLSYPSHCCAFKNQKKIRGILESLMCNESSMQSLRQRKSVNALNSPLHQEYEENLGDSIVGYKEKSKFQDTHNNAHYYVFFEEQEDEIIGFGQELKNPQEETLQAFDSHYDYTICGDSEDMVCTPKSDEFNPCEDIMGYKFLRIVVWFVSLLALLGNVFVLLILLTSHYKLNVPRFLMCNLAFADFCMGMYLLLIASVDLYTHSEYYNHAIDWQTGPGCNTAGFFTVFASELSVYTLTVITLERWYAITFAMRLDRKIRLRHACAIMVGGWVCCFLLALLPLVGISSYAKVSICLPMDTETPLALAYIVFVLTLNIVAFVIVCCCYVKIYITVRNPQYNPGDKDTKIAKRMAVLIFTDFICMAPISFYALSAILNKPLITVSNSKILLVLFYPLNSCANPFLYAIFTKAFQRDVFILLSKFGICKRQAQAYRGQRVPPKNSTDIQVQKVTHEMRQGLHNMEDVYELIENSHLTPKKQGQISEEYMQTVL
Summary of the method: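 Antagonist mode: compound-treated TSHR-expressing HEK293 cells were stimulated with 1.5 ng/mL TSH (final) in presence of Ro20-1724 for 30 min at RT. HTRF cAMP detection after 1 h; each compound tested at 15 concentrations, triplicate.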

[8] = qHTS assay to identify small molecule agonists of the estrogen receptor alpha (ER-alpha) signaling pathway in the presence of an antagonist - cell viability counter screen (AID 1259386); further: series mostly up to about 92 µM; nearly all actives have a fitted effect of over 30% in size
Summary of the method: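 Compounds tested at 15 concentrations for 22 h at 37C alongside 10.0nM (final) ICI-182,780 antagonist, in VM7Luc4E2 cells grown in phenol red-free, charcoal-stripped medium. Viability read by CellTiter-Fluor fluorescence after 1 h reagent incubation.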

[9] = molecular target: Progesterone receptor (Homo sapiens) (UniProt P06401); assay: qHTS assay to identify small molecule agonists of the progesterone receptor (PR) signaling pathway (AID 1346784; calls by dose curve; further: nearly all actives have a fitted effect of over 30% in size)
Sequence of Progesterone receptor (Homo sapiens) (P06401 whole entry, looked up): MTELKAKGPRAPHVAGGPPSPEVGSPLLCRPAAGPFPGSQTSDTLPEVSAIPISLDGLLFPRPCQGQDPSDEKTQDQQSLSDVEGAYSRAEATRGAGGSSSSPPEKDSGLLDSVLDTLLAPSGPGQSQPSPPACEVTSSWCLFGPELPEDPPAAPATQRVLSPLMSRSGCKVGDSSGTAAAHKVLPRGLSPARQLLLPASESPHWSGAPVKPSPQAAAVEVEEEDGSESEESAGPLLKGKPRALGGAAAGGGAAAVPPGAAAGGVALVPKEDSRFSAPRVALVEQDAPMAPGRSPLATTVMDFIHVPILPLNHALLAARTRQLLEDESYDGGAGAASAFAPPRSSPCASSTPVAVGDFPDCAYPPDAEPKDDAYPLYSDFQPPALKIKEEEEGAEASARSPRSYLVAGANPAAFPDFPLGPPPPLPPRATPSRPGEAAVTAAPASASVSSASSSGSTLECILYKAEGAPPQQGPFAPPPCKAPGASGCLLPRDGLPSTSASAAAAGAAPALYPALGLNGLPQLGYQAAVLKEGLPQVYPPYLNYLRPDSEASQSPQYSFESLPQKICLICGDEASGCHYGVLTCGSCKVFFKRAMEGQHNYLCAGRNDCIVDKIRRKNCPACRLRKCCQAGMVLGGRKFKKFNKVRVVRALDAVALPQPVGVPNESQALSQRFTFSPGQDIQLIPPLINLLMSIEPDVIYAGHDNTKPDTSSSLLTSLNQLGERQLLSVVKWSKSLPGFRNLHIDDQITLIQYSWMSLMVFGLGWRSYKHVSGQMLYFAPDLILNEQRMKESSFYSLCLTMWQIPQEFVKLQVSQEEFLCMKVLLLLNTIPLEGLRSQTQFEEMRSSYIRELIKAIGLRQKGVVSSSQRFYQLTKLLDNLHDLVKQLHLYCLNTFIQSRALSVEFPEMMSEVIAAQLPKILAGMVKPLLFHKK
Summary of the method: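 HEK 293T PR-UAS-bla reporter cells, 2% charcoal-stripped FBS; 6 hr settle at 37C/5% CO2, compound (DMSO) 16 hr, LiveBLAzer B/G FRET substrate 2 hr RT, fluorescence intensity read.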

[10] = molecular target: Progesterone receptor (Homo sapiens) (UniProt P06401); assay: qHTS assay to identify small molecule antagonists of the progesterone receptor (PR) signaling pathway (AID 1346795; active means well fitted inhibition curve with a large enough effect in the signal ratio in the repeat runs, not every such curve was filed as active; the % refers to the signal ratio)
Summary of the method: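 Beta-lactamase reporter, HEK293T PR-UAS-bla line; 2% charcoal-stripped FBS; 6 hr pre-incubation, 37C/5% CO2. Compound + R5020 1 nM final, 16 hr. LiveBLAzer B/G FRET substrate, 2 hr RT; fluorescence intensity read.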

[11] = qHTS assay to identify small molecule antagonists of the progesterone receptor (PR) signaling pathway - cell viability counter screen (AID 1346798); further: series mostly up to about 92 µM; nearly all actives have a fitted effect of over 50% in size
Summary of the method: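 Luminescence readout (CellTiter-Glo, 30 min, RT) of viability in PR-UAS-bla HEK293T cells exposed to compound and R5020 agonist for 16 hr at 37C, 5% CO2; run in the same wells as the beta-lactamase reporter read.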

[12] = qHTS assay to identify small molecule agonists of the progesterone receptor (PR) signaling pathway - cell viability counter screen (AID 1346799; calls by dose curve; further: nearly all actives have a fitted effect of over 45% in size)
Summary of the method: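 HEK293T PR-UAS-bla, 3,000 cells/well, 2% charcoal-stripped FBS; 6 h settle, compound 16 h at 37C/5% CO2; LiveBLAzer 2 h RT, then CellTiter-Glo 30 min RT, luminescence read.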

[13] = qHTS assay to identify small molecule antagonists of the TGF-beta/Smad signaling pathway - cell viability counter screen (AID 1346824); further: nearly all actives have a fitted effect of over 50% in size
Summary of the method: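 Cytotoxicity counter-screen run in the same wells as the beta-lactamase Smad reporter read: CellTiter-Glo luminescence after 30 min at room temperature. HEK 293T SBE-bla cells had 5 hr compound exposure at 37 C with TGF-beta1 (0.25 ng/mL stock).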

[14] = qHTS assay to identify small molecule agonists of the TGF-beta/Smad signaling pathway - cell viability counter screen (AID 1346829); further: top concentration of the series differs between compounds; nearly all actives have a fitted effect of over 45% in size
Summary of the method: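 Cytotoxicity counter screen: CellTiter-Glo luminescence (30 min, room temperature) measured in the SBE-bla HEK 293T reporter wells after 5 hr compound treatment at 37 C and the 2 hr substrate step.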

[15] = qHTS assay to identify small molecule agonists of the TGF-beta/Smad signaling pathway (AID 1346859; active means well fitted activation curve with a large enough effect in the signal ratio in the repeat runs, not every such curve was filed as active; the % refers to the signal ratio; further: series mostly up to about 77 µM)
Summary of the method: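 Read-out: fluorescence at 460 and 530 nm (405 nm excitation) after a 2 hr room-temperature incubation with beta-lactamase FRET substrate. SBE-bla HEK 293T cells had been treated with test compounds for 5 hr at 37 C.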

[16] = molecular target: Estrogen receptor (Homo sapiens) (UniProt P03372); assay: qHTS assay to identify small molecule agonists of the estrogen receptor alpha (ER-alpha) signaling pathway in the presence of an antagonist (AID 1259383; calls by dose curve; further: top concentration of the series differs between compounds; nearly all actives have a fitted effect of over 15% in size)
Sequence of Estrogen receptor (Homo sapiens) (P03372 whole entry, looked up): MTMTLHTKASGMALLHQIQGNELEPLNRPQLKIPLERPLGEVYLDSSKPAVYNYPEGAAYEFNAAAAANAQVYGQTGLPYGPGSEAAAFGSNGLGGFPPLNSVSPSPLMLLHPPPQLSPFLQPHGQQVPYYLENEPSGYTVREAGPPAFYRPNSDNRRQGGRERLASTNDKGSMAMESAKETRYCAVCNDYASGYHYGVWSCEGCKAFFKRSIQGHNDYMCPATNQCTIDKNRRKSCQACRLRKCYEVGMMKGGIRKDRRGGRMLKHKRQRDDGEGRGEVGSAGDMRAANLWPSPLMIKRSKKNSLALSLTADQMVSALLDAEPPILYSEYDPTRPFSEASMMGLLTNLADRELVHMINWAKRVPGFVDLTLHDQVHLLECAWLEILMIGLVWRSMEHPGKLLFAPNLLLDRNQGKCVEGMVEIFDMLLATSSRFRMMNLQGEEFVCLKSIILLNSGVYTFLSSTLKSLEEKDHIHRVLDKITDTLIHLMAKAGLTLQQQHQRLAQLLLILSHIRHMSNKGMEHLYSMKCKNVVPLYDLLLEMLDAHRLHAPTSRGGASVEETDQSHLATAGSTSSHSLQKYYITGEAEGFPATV
Summary of the method: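 Agonist-mode confirmation run in the presence of 10.0nM (final) ICI-182,780 antagonist. The reporter was ERE-driven luciferase in VM7Luc4E2 cells, grown in charcoal-stripped serum. Cells were exposed to 15-concentration compound series for 22hr, then ONE-Glo luminescence was read.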

[17] = molecular target: Thyrotropin-releasing hormone receptor (Homo sapiens) (UniProt P34981); assay: qHTS assay to identify small molecule antagonists of the thyrotropin-releasing hormone receptor (TRHR) signaling pathway (AID 1346877; active means well fitted inhibition curve with a large enough effect in the repeat runs, not every such curve was filed as active; further: series mostly up to about 51 µM)
Sequence of Thyrotropin-releasing hormone receptor (Homo sapiens) (P34981 whole entry, looked up): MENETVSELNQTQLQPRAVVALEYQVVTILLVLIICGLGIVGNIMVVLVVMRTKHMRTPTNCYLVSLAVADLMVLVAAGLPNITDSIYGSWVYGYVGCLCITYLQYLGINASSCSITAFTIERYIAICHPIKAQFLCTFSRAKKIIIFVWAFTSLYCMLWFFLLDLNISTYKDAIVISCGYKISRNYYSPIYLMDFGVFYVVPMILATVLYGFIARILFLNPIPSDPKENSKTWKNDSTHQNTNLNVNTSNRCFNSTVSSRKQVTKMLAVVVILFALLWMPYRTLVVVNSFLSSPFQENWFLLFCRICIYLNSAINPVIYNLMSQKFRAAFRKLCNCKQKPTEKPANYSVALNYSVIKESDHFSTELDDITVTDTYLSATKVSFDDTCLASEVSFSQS
Summary of the method: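 Antagonist mode: after a 5 min room-temperature compound exposure, cells were stimulated with 1 nM (final) TRH. Dye-loaded TRHR-HEK293 cells were used, and calcium-dependent fluorescence was followed for 3 min, with 15-point titrations run in triplicate.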

[18] = molecular target: Thyrotropin-releasing hormone receptor (Homo sapiens) (UniProt P34981); assay: qHTS assay to identify small molecule agonists of the thyrotropin-releasing hormone receptor (TRHR) signaling pathway (AID 1346891; calls by dose curve;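 further: HEK293 cells expressing TRHR with calcium dye readout; series mostly up to about 58 µM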)
Summary of the method: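 HEK293/TRHR cells, 1500 per well, 18 h 37 °C; Ca dye 2 h 37 °C; pin-tool compound addition (agonist mode); kinetic fluorescence 3 min, 1 s reads; 15 concentrations, triplicate.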

Measured: Potency

CCC1(c2ccccc2)C(=O)NCNC1=O
inactive: [1] | [2] | [3] | [4] | [5] | [6] | [7] | [8] | [9] | [10] | [11] | [12] | [13] | [14] | [15]

COc1ccc2[nH]cc(CCNC(C)=O)c2c1
inactive: [1] | [2] | [3] | [5] | [16] | [6] | [7] | [8] | [9] | [10] | [11] | [12] | [13] | [14] | [15] | [17] | [18]

NC(=O)c1cnccn1
inactive: [1] | [2] | [3] | [5] | [16] | [8] | [9] | [10] | [11] | [12] | [13] | [14] | [15] | [17] | [18]

COc1c2occc2cc2ccc(=O)oc12
inactive: [1] | [2] | [3] | [4] | [6] | [7] | [8] | [9] | [10] | [11] | [12] | [13] | [14] | [15]
